Assay results published in PubChem BioAssay AID1159580 (chemical genetic matrix, 2015).
Where “and” joins values, the source holds several entries; their conditions need not be identical. Identical values can stand only once. About 2,000 (36%) of roughly 5,500 compounds were called active. Another 18% or so got no clear call; they are omitted. Rule as the data show it: active = normalized growth mostly below about 0.91 (no sharp cut-off); inconclusive = no clear call, values can overlap the other calls; inactive = mostly above about 0.92. The list shows a part of the results.

Experiment: chemical genetic growth profiling, strain panel (AID 1159580);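 also: tested at 20 µM; growth read once vehicle control cultures reached saturation at 30 °C; 1 = growth at the plate median or of vehicle wells; lower values mean less growth of the strain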
Conditions: S. cerevisiae deletion strains, growth OD

Measured: normalized growth

O=C(O)c1cc(=O)c2ccccc2[nH]1
inactive: locus YAL013W, strain DEP1, hits give low values 0.991 and 1.01 | locus YAL021C, strain ccr4, hits give low values 0.96 | locus YAL026C, strain drs2, hits give low values 0.986 | locus YAL030W, strain snc1, hits give low values 0.987 | locus YAL040C, strain CLN3, hits give low values 0.998 | locus YBL061C, strain skt5, hits give low values 0.972 | locus YBR009C, strain hhf1, hits give low values 0.979 | locus YBR021W, strain FUR4, hits give low values 1.02 | locus YBR023C, strain chs3, hits give low values 0.98 | locus YBR171W, strain sec66, hits give low values 0.975 | locus YBR229C, strain ROT2, hits give low values 0.96 | locus YBR231C, strain swc5, hits give low values 0.998 | locus YBR279W, strain paf1, hits give low values 0.992 | locus YCL011C, strain gbp2, hits give low values 0.986 | locus YCL016C, strain dcc1, hits give low values 0.981 | locus YCL029C, strain bik1, hits give low values 0.989 | locus YCL061C, strain MRC1 (second series), hits give low values 0.992 | locus YCL061C, strain MRC1, hits give low values 0.983 | locus YCL069W, strain vba3, hits give low values 0.993 | locus YCR088W, strain abp1, hits give low values 0.987 | locus YDL005C, strain med2, hits give low values 0.975 | locus YDL035C, strain GPR1, hits give low values 0.998 | locus YDL040C, strain nat1, hits give low values 0.988 | locus YDL074C, strain BRE1, hits give low values 0.986 | locus YDL101C, strain DUN1, hits give low values 0.964 | locus YDL134C, strain PPH21, hits give low values 0.972 | locus YDL185W, strain tfp1, hits give low values 0.979 | locus YDL192W, strain arf1, hits give low values 0.991 | locus YDR001C, strain nth1, hits give low values 0.991 | locus YDR069C, strain doa4, hits give low values 0.97 | locus YDR101C, strain arx1, hits give low values 0.993 | locus YDR137W, strain rgp1, hits give low values 1.02 | locus YDR150W, strain NUM1, hits give low values 0.975 and 1.01 | locus YDR159W, strain sac3, hits give low values 0.962 | locus YDR162C, strain NBP2, hits give low values 0.99 | locus YDR195W, strain ref2 0.968 | locus YDR297W, strain sur2, hits give low values 0.985 | locus YDR318W, strain mcm21, hits give low values 0.99 | locus YDR334W, strain swr1, hits give low values 0.984 | locus YDR335W, strain msn5, hits give low values 0.99 | locus YDR363W, strain ESC2, hits give low values 0.981 | locus YDR388W, hits give low values 0.997 | locus YDR392W, strain spt3, hits give low values 0.963 | locus YDR502C, strain sam2, hits give low values 0.995 | locus YEL003W, strain gim4, hits give low values 0.988 | locus YEL037C, strain rad23, hits give low values 0.99 | locus YEL061C, strain CIN8 (second series), hits give low values 0.993 | locus YEL061C, strain CIN8, hits give low values 0.992 | locus YER002W, strain NOP16, hits give low values 0.98 | locus YER015W, strain faa2, hits give low values 0.984 | locus YER016W, strain bim1, hits give low values 0.987 | locus YER110C, hits give low values 0.978 | locus YER111C, strain swi4, hits give low values 0.983 | locus YER155C, strain BEM2 (second series), hits give low values 0.981 | locus YER155C, strain BEM2, hits give low values 0.997 | locus YER167W, strain BCK2, hits give low values 1 | locus YFR010W, strain ubp6, hits give low values 0.977 | locus YGL078C, strain dbp3, hits give low values 0.987 | locus YGL086W, strain mad1, hits give low values 0.998 | locus YGL167C, strain pmr1, hits give low values 0.973 | locus YGL173C, strain kem1, hits give low values 0.986 | locus YGL227W, strain vid30, hits give low values 0.984 | locus YGL240W, strain doc1, hits give low values 0.987 | locus YGL248W, strain PDE1, hits give low values 0.977 | locus YGL253W, strain hxk2, hits give low values 0.988 | locus YGR078C, strain PAC10, hits give low values 0.999 and 0.983 | locus YGR135W, strain pre9, hits give low values 0.988 | locus YGR229C, strain SMI1, hits give low values 1 | locus YGR252W, strain gcn5, hits give low values 0.992 | locus YHR013C, strain ard1, hits give low values 0.958 | locus YHR027C, strain rpn1, hits give low values 1 | locus YHR030C, strain SLT2, hits give low values 0.991 and 0.972 | locus YHR079C, strain IRE1 (second series), hits give low values 0.989 | locus YHR079C, strain IRE1, hits give low values 0.985 | locus YHR094C, strain hxt1, hits give low values 0.996 | locus YHR129C, strain ARP1, hits give low values 0.995 | locus YHR142W, strain chs7, hits give low values 0.99 | locus YHR200W, strain rpn10, hits give low values 0.987 | locus YIL066C, strain RNR3, hits give low values 0.973 | locus YIL073C, strain SPO22, hits give low values 0.95 | locus YIL125W, strain kgd1, hits give low values 0.987 | locus YIR030C, strain dcg1, hits give low values 0.983 | locus YJL092W, strain hpr5, hits give low values 0.987 | locus YJL095W, strain BCK1 (second series), hits give low values 0.973 | locus YJL095W, strain BCK1, hits give low values 1.04 and 0.987 | locus YJL115W, strain asf1, hits give low values 0.992 | locus YJL129C, strain trk1, hits give low values 0.973 | locus YJL134W, strain LCB3, hits give low values 0.982 | locus YJL154C, strain vps35, hits give low values 0.98 | locus YJL164C, strain tpk1, hits give low values 1.01 | locus YJL166W, strain qcr8, hits give low values 0.998 | locus YJL168C, strain set2, hits give low values 0.996 | locus YJL187C, strain SWE1 (second series), hits give low values 0.967 | locus YJL187C, strain SWE1, hits give low values 0.987 | locus YJR043C, strain POL32, hits give low values 1 | locus YJR066W, strain TOR1, hits give low values 0.88
